Compound activity from PubChem.
Shown are actives, neighbours in structure and some others; about 12% of the full set was active somewhere.
JMJD2A Tudor inh = qHTS Assay for Inhibitors of JMJD2A-Tudor Domain. Lysine-specific demethylase 4A (Homo sapiens), O75164. AlphaScreen JMJD2A-Tudor / H3K4me3 peptide binding. Potency, µM (titrated, usually from 114 µM), without a hit: top-dose activity change, negative = inhibition, most hits filed as inhibitors. hit rate 4.4% among 390,000. AID 504339, 2011; note: % is set by controls: 0 for no effect and ±100 for the full control effect; nearly all actives have a fitted effect of over 50% in size
BAZ2B block = qHTS Assay for Inhibitors of BAZ2B. Bromodomain adjacent to zinc finger domain protein 2B (Homo sapiens), Q9UIF8. AlphaScreen BAZ2B-H3K14Ac peptide displacement. Potency, µM (titrated, usually from 114 µM), for inactives: at the top dose activity change, negative = inhibition, hits mostly inhibitors. hit rate 4.4% among 360,000. AID 504333, 2011; note: % is set by controls: 0 for no effect and ±100 for the full control effect; nearly all actives have a fitted effect of over 60% in size
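Compounds, titrated to a top concentration of 110 uM, were incubated 30 min at room temperature with preformed BAZ2B/acetyl-K14 H3 peptide complex (50 nM each). Proximity signal was measured by AlphaScreen after 20 min with beads.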
G9a inh = qHTS Assay for Inhibitors of Histone Lysine Methyltransferase G9a | hit rate 8.8% among 350,000 | Histone-lysine N-methyltransferase EHMT2 (Homo sapiens), Q96KQ7 | G9a H3K9 monomethylation, AlphaScreen, 2 h | Potency, µM (doses to about 102 µM), without a hit: at the highest dose activity, negative = inhibition, most hits filed as inhibitors; note: % is set by controls: 0 for no effect and ±100 for the full control effect; nearly all actives have a fitted effect of over 75% in size
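AlphaScreen read-out: biotin-H3K9 peptide (500 nM) methylation by 20 nM enzyme with 20 uM SAM, 2 h at room temperature after 15 min compound preincubation; anti-monomethyl H3K9 antibody plus donor/acceptor beads, 10 min dark.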
L3MBTL1 block = qHTS Assay for the Inhibitors of L3MBTL1; Potency, µM (top dose mostly 57.1 µM), inactives show top-dose activity, negative = inhibition, most hits filed as inhibitors; AlphaScreen L3MBTL1–H3K9me1 peptide binding; hit rate 0.66% among 230,000; Lethal(3)malignant brain tumor-like protein 1 (Homo sapiens), Q9Y468; note: % is set by controls: 0 for no effect and ±100 for the full control effect; nearly all actives have a fitted effect of over 60% in size
Target sequence (Q9Y468 whole entry, looked up): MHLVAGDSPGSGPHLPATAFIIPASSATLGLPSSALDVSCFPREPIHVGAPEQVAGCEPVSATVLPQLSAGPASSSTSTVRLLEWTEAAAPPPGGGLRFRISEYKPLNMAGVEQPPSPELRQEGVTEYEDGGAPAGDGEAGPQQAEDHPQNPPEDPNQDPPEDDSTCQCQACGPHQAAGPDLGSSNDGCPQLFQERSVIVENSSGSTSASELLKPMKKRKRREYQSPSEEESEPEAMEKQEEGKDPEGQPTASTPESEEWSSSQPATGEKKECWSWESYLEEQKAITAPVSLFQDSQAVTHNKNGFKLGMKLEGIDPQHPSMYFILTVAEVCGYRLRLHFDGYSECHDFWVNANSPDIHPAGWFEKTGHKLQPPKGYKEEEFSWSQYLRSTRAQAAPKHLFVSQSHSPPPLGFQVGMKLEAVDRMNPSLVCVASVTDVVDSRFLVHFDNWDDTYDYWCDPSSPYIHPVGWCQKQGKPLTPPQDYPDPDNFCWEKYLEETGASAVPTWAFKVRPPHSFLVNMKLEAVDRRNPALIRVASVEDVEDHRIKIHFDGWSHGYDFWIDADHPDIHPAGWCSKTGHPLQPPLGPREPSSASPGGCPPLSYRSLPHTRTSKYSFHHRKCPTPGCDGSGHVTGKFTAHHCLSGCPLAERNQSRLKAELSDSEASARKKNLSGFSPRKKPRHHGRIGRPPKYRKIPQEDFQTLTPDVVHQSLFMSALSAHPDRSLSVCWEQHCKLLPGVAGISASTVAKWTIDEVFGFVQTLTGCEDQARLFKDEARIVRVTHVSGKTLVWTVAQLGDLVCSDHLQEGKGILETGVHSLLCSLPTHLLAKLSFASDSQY
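Displacement of a biotinylated histone H3(1-15) peptide monomethylated at Lys9 (75 nM) from L3MBTL1 (50 nM) was measured by AlphaScreen after a 30 min room-temperature compound incubation; cefsulodin titration served as intraplate control.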
Sfp PPTase inh = qHTS Assay for Inhibitors of Bacillus subtilis Sfp phosphopantetheinyl transferase (PPTase); Potency, µM, for inactives: largest response in the series, negative = inhibition, most hits filed as inhibitors; hit rate 3.5% among 310,000; Biochemical Sfp PPTase activity, qHTS;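 note: the enzyme is Sfp with the accession as filed and its product quenches rhodamine fluorescence; 0% = enzyme reaction without inhibitor and -100% = no enzyme wells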
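Compounds were incubated with enzyme (final 15 nM) for 15 min at room temperature before substrate addition started the reaction. Fluorescence at 525 nm excitation, 598 nm emission was recorded immediately and after 30 minutes.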
HP1b binding inh = HTS for Inhibitors of HP1-beta Chromodomain Interactions with Methylated Histone Tails; hit rate 0.56% among 390,000; Chromobox protein homolog 1 (Homo sapiens), P83916; AlphaScreen HP1-beta / biotin-H3K9me3 peptide binding; Potency, µM (series often up to 114 µM), for the others: at the top dose activity change, negative = inhibition, most hits filed as inhibitors; note: nearly all actives have a fitted effect of over 70% in size
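HP1-beta protein (50 nM final) preincubated 30 min at room temperature with biotinylated H3(1-18)K9me3 peptide (50 nM) in PBS pH 7.4, 0.01% Tween-20, then compound added for 30 min. AlphaScreen streptavidin donor/nickel chelate acceptor beads (10 ug/mL final), 30 min dark, luminescence read.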
Active calls of the source: *; ? = inconclusive; / = not tested or not shown; ! = not confirmed by another sample; [ ] = dose if it differs, or a comment. Calls come from the whole dose curve; as a rule, active = well fitted curve in the direction sought with a large enough effect; inconclusive = small, poorly fitted or top-dose-only effect, or another doubt; inactive = no such curve, though single readings can be large; an effect the other way counts as inactive or inconclusive. Potency is the fitted concentration of half-maximal effect.

SMILES	JMJD2A Tudor inh	BAZ2B block	G9a inh	L3MBTL1 block	Sfp PPTase inh	HP1b binding inh
CC1CN(CCOCCSc2ccc(Cl)cc2)CC(C)O1 (stereo not given)	8.9µM*	50µM*	?	8%	-25%	?
COc1ccc(/C(C)=N/Nc2ccccc2Cl)c(O)c1	?	?	1µM*	-15%	?	-18%
CCOC(=O)c1c(-c2cccc([N+](=O)[O-])c2)csc1N	?	50µM*	?	-6%	-14%	-24%
O=C(CCNNC(=O)c1ccncc1)NCc1ccccc1	3%	5%	10µM*!	2%	-27%	42%
O=S(=O)(NCc1nc2cccnc2n1Cc1ccc(F)cc1)c1ccc2c(c1)CCCC2	4%	7%	11%[59 µM]	/	/	21%[57 µM]
COc1ccc(CN(CC(O)COc2cccc3[nH]cc(C)c23)C(C)(C)C)cc1 (stereo not given)	50µM*	?	?	/	6%	?
COc1ccc(CCNC(=O)C(=O)Nc2ccc(C)cc2)cc1OC	-16%	3%	3%[59 µM]	/	/	32%
Cc1sc2nc(SCC(=O)Nc3ccc(S(N)(=O)=O)cc3)[nH]c(=O)c2c1C	-11%	-29%	6%	/	-11%	17%
Cc1ccc(N(Cc2ccco2)C(=O)c2ccc(N3CCCCC3)c([N+](=O)[O-])c2)cc1	18µM*	?	?	?	-16%	?
COc1ccccc1OCCCOc1c(C)cc(C)cc1Br	87%	151%	103%[59 µM]	43%	-3%	177%
O=C(Cc1ccccc1F)Nc1cc(Cl)ccc1N1CCCC1	-19%	-18%	45µM*	/	14%	43%
C/C(=N\NC(=O)C(c1ccccc1)c1ccccc1)c1ccccn1	-22%	-7%	20%	-3%	4%	13%
COc1ccc(C(=O)NC(=S)Nc2ccc([N+](=O)[O-])cc2C)cc1OC	-33%	2%	-45%[59 µM]	2%	56µM*	2%
COc1cc(NC(=S)Nc2cccnc2)cc(OC)c1OC	-23%	-5%	50µM*	8%	?	23%
Nc1ccc(C(=O)N/N=C\c2cc(N=Nc3cccc4ccccc34)ccc2O)cc1	?	45µM*	-7%[0.501 µM]	-17%	-7%	?
Cc1c(NC(=O)OCCNC(=O)Nc2ccccc2)sc(=S)n1C	-8%	-3%	?	-3%	-24%	-22%
O=C(Nc1ccc(N2CCOCC2)c(F)c1)c1cccs1	-19%	-3%	/	/	1%	28%
CCc1nn(C(C)C(=O)NCCc2ccccc2)c(=O)c2cc3occc3n12 (stereo not given)	-9%	-2%	/	/	5%	18%
NS(=O)(=O)c1ccc(CCNC(=O)c2ccc3nccnc3c2)cc1	40µM*	/	/	16µM*	/	71µM*
Cc1nnc(NC(=O)c2ccc(-c3ccc([N+](=O)[O-])cc3)o2)s1	-18%	?	/	/	-10%	53%
CCOC(=O)c1c(Nc2ccc(C)cc2)nnc(-c2ccccc2)c1-c1ccccc1	?	?	2.2µM*	/	/	-18%
Cc1c(CCO)c(=O)n(-c2ccccc2)n1S(=O)(=O)c1c(Cl)cc(Cl)cc1Cl	-22%	?	-25%[0.0925 µM]	-2%	71µM*	45%
CC(C)(C)CN1CCNC(=O)C1CC(=O)NCc1cccc(-n2cccn2)c1 (stereo not given)	7%	6%	/	6%	-9%	39%
CCc1ccc(C2Sc3ccccc3NC3=C2C(=O)c2ccccc23)cc1 (stereo not given)	25µM*	/	10µM*	/	/	?
O=S(=O)(c1cccc(F)c1)N1CCN(c2nc(-c3cccnc3)nc3ccccc23)CC1	-22%	/	/	1%	/	22%
SMILES	JMJD2A Tudor inh	BAZ2B block	G9a inh	L3MBTL1 block	Sfp PPTase inh	HP1b binding inh
COc1cccc(-c2nc(SCC(=O)NC3CCCC3)c(-c3ccccc3)[nH]2)c1	?	-38%	-34%[59 µM]	/	/	-13%
CC1(C)Cc2noc(N)c2C(C)(C)N1O	32µM*	-7%	?	?	?	17%
Cc1ccc(-c2nc3c4ccccc4n(CC(=O)NCc4ccc(F)cc4)c(=O)n3n2)cc1	-14%	32%	-8%[59 µM]	/	/	59%
Cc1ccccc1N1C(=O)c2cc(S(N)(=O)=O)c(Cl)cc2NC1C (stereo not given)	-3%	5%	5%[59 µM]	-14%	6%	30%
Cc1nn(CCC(N)=S)c2nc(-c3cccs3)cc(C(F)(F)F)c12	-10%	-20%	10µM*	0%	22µM*	-20%
CCOc1ccc(NS(=O)(=O)c2ccc(-c3cc(C)no3)s2)cc1	-28%	-1%	12%[59 µM]	/	/	23%
Cc1c(O)ccc(/C(Cc2ccc3ccccc3n2)=N\N)c1O	?	?	8.9µM*	?	12%	10%
Cc1[nH]c2ccccc2c1CN1CCC(Cc2ccccc2)CC1	0.79µM*	45µM*	14µM*	1%	79µM*	?
Cn1c(=O)n(Cc2ccccc2)c2ccccc21	-8%	-4%	22%[12.7 µM]	/	9%	22%
CCOc1ccccc1N(CC(=O)NC1CCCCC1)S(=O)(=O)c1ccccc1	-9%	-1%	25µM*	/	11%	8%
COCCn1c(SCC(=O)c2ccc(C)cc2C)nc2cc(C(=O)NC3CCCC3)ccc2c1=O	-2%	2%	5%[59 µM]	/	/	32%
C=CCN1c2ccccc2[C@]23C[C@@H](C(=O)OC)N(S(=O)(=O)c4ccc(C(F)(F)F)cc4)C2=NC(C(=O)OC)=C(C(=O)OC)[C@H]13	/	/	/	/	1%	/
CCn1c2ccc(C)cc2c2nc3cc(C(=O)O)ccc3nc21	-12%	10%	-15%[59 µM]	-10%	-4%	30%
O=C1CC(Sc2nnnn2-c2ccccc2)C(=O)N1c1cccc(Cl)c1 (stereo not given)	-7%	-1%	0.89µM*	-3%	13µM*	27%
CCOc1cc(/C=C(/C#N)C(=O)Nc2ccc(O)cc2)cc(Br)c1O	-27%	-37%	50µM*	-5%	-10%	-13%
Cc1nc(N)sc1N=Nc1ccc(Br)cc1	?	25µM*	?	/	-14%	-33%
O=C(c1ccc([N+](=O)[O-])cc1)N(Cc1cccs1)C1CCS(=O)(=O)C1 (stereo not given)	-2%	-2%	/	/	9%	11%
O=C(CN1C(=O)CCc2cc(S(=O)(=O)N3CCOCC3)ccc21)NCc1ccc(F)cc1	-16%	-3%	24%[59 µM]	/	/	20%
